Measured values: PubChem BioAssay (NCI)
The panel holds about 83,000 compounds, 20% with a hit somewhere; the sample as a whole holds those more often.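 Testing used 96-well plates and a 48-hour single-concentration exposure. Example: -40 means 40% of the starting cells died.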 Calls of active or inactive are those of the source. Rule for the calls: active = growth percent below 10; inactive = the rest.

Columns and labels:
Test in all cases: NCI-60 one-dose screen, 48 h (100 = growth as untreated, 0 = no growth, -100 = all killed)
Details in all cases: 10 µM unless noted
[1] = test system: HCT-15 colon
[2] = test system: HT29 colon
[3] = test system: SNB-75 CNS
[4] = test system: SNB-19 CNS
[5] = test system: U251 CNS
[6] = test system: PC-3 prostate
[7] = test system: SK-MEL-5 melanoma
[8] = test system: UACC-62 melanoma
[9] = test system: LOX IMVI melanoma
[10] = test system: SK-MEL-28 melanoma

Measured: growth

O=C(Nc1ccc(N=Cc2ccccc2O)cc1)NC1C=c2ccccc2=CC1 (stereo not given)
inactive: [1] 100% | [2] 104% | [3] 86.3% | [4] 100% | [5] 93.2% | [6] 104% | [7] 98.7% | [8] 92.7% | [9] 105% | [10] 99.8%

O=C(Nc1cc(=O)[nH]c(=O)[nH]1)C(Cl)Cl
inactive: [1] 103% | [2] 102% | [3] 96.9% | [4] 99% | [5] 99.5% | [6] 92% | [7] 102% | [8] 88.9% | [9] 100% | [10] 111%

COc1cc(NC(=O)Nc2cnc(Nc3ccc(N4CCOCC4)cc3)nc2Oc2ccc(F)cc2)cc(OC)c1
inactive: [1] 104% | [2] 86.9% | [3] 100% | [4] 96% | [5] 78.8% | [6] 83% | [7] 80.6% | [8] 106% | [9] 91% | [10] 106%

Cc1c(Cl)cccc1NC(=O)c1sc2nc3c(cc2c1N)CCCCC3
inactive: [1] 30.1% | [4] 34.2% | [5] 24.2% | [6] 37.9% | [7] 45.8% | [8] 39.6% | [9] 41.8% | [10] 72.6%
active: [2] 9.15% | [3] 9.95%

COc1cc2c(cc1OC)C(Sc1ccc(Cl)cc1)c1c(nc(N)c(C#N)c1N)O2 (stereo not given)
inactive: [4] 22.1% | [7] 12.5%
active: [1] -66.2% | [2] -61.9% | [3] -17.4% | [5] -62.5% | [6] 5.11% | [8] -23.8% | [9] -88.9% | [10] -3.09%

COc1ccc(C(=O)c2cc(OC)c(OC)c(OC)c2)cc1OC(=O)C(Cl)(Cl)Cl
inactive: [2] 13.4% | [3] 58% | [4] 23.5% | [6] 10.2% | [8] 39.8% | [9] 15.1% | [10] 51.6%
active: [1] 8.84% | [5] 5.44% | [7] -24.1%

COc1ccc(-c2nc(C#N)c(NCC(c3ccco3)N3CCCC3)o2)cc1 (stereo not given)
inactive: [1] 30.9% | [2] 10.7% | [3] 40.6% | [4] 51.9% | [5] 35.7% | [6] 37% | [7] 24.6% | [8] 47.2% | [9] 41.4% | [10] 61.7%

COc1cc(C2=NNC(c3ccc(N(C)C)cc3)C2)cc(OC)c1OC (stereo not given)
active: [2] 6.34% | [4] 8.5% | [7] -4.54%
inactive: [1] 30.9% | [3] 37.8% | [5] 28.8% | [6] 29.3% | [8] 40.8% | [9] 49.4% | [10] 79.4%

Cc1cc(C)nc(NS(=O)(=O)c2ccc(Nc3ccc4c5c(n(CCCN(C)C)c(=O)c4c3)-c3ccccc3C5=O)cc2)n1
inactive: [1] 90.3% | [2] 74.8% | [3] 79.5% | [4] 91% | [5] 75.3% | [6] 86.3% | [7] 85.6% | [8] 93.3% | [9] 72.6% | [10] 117%

CCOC(=O)c1ccc(Nc2ncnc3ccc(NC(=O)c4ccccc4)cc23)cc1
inactive: [1] 78.3% | [2] 79.6% | [3] 77.9% | [4] 99.9% | [5] 94.1% | [6] 83.1% | [7] 84.6% | [8] 88.9% | [9] 87.8% | [10] 89.6%

O=C1CCc2ccccc2N1
inactive: [1] 103% | [2] 102% | [3] 78.1% | [4] 96.2% | [5] 102% | [6] 102% | [7] 98.9% | [8] 97.6% | [9] 94.4% | [10] 104%

Cc1cc(Nc2nc(SCc3ccc(C(=O)Nc4ccc(F)cc4N)cc3)nn3cccc23)n[nH]1
active: [2] 4.22% | [7] 7.54%
inactive: [1] 22.6% | [3] 29.2% | [4] 43.8% | [5] 25% | [6] 28% | [8] 24.2% | [9] 30.1% | [10] 68.7%

Cc1cnc(-c2ccc(-c3ccc(NC(=O)Nc4c(F)cc(F)cc4F)cc3F)c3c2C(=O)NC3)[nH]1
inactive: [1] 49.4% | [2] 27% | [3] 17.3% | [4] 41.9% | [6] 39.7% | [7] 38.5% | [9] 32.9% | [10] 39.1%
active: [5] 8.19% | [8] 0.806%

Cc1cc(C)c2nc(Nc3nc(C)c(C)c(=O)[nH]3)nc(C)c2c1
inactive: [3] 51.3% | [4] 22% | [5] 16.7% | [6] 20.9%
active: [1] 7.23% | [2] 9.28% | [7] 2.14% | [8] -37.7% | [9] 6.29% | [10] 3.48%

COc1ccc(C(=O)c2cc(OC)c(C)c(OC)c2)cc1OC(=O)CCl
active: [7] 9.8%
inactive: [1] 12.4% | [2] 55.6% | [3] 38.1% | [4] 28.4% | [5] 17.1% | [6] 13.4% | [8] 38% | [9] 21.8% | [10] 49.5%

CC(C)Cc1cc(CNC(=O)C2[C@H]3CN(C(=O)c4ccccc4)C[C@@H]23)nn1-c1ccccc1 (stereo not given in full)
inactive: [1] 99.3% | [2] 66.5% | [3] 105% | [4] 107% | [5] 90.1% | [6] 90.8% | [7] 99% | [8] 88.2% | [9] 91.9% | [10] 93.5%

COc1cc(NC(=O)COc2cc(C)nc3ccc(OC)cc23)cc(OC)c1
inactive: [1] 90.9% | [2] 91.7% | [3] 77.3% | [4] 91.4% | [5] 91% | [6] 81.9% | [7] 76% | [8] 74.4% | [9] 85.8% | [10] 102%

NC(=O)c1ccc2nc3c(n2c1)C(=O)C(=O)c1ccccc1-3
active: [1] -63.4% | [2] -7.62% | [3] -95% | [4] -97.5% | [5] -98.6% | [6] -48.3% | [7] -100% | [8] -94.1% | [9] -78.4% | [10] -82.2%

CCCCc1n(Cc2ccc3ccccc3c2)c2ccccc2[n+]1Cc1ccc2ccccc2c1
active: [1] -89.2% | [2] -74.8% | [3] -9.62% | [4] -92.5% | [5] -87.2% | [6] -76.8% | [7] -100% | [8] -92.3% | [9] -93.5% | [10] -92.9%

CCCCn1c(=O)c(/C=C/C(=O)/C=C/c2ccc(O)c(OC)c2)cc2ccc(Cl)cc21
inactive: [3] 54.8% | [4] 38.3% | [6] 27.2% | [10] 38.8%
active: [1] 9.41% | [2] -41.7% | [5] 3.33% | [7] 3.38% | [8] 2.4% | [9] -51.3%

Nn1c(SCC(=O)Nc2ccc(Cl)cc2)nnc1-c1cc(F)c(Cl)cc1Cl
inactive: [1] 79.3% | [2] 95% | [3] 81.2% | [4] 98% | [5] 94.4% | [6] 85.7% | [7] 86.6% | [8] 65.8% | [9] 86% | [10] 98.1%

CN1CCN(C(=O)[C@@]2(C)CC[C@]3(C)CC[C@]4(C)C(=CC[C@@H]5[C@@]6(C)CC[C@H](OC(=O)c7cccnc7)C(C)(C)[C@@H]6CC[C@]54C)[C@@H]3C2)CC1
inactive: [3] 90.4% | [4] 19.8% | [6] 46.8% | [7] 64.4% | [8] 82.1% | [10] 76.7%
active: [1] -46.9% | [2] 8.46% | [5] -69.8% | [9] -26.4%

CC1CCCN(CCCCCOc2ccc3oc4ccc(Cl)cc4c(=O)c3c2)C1 (stereo not given)
active: [1] 2.05% | [2] 4.5% | [7] -14.3% | [8] -43.1%
inactive: [3] 82.5% | [4] 86.4% | [5] 68.2% | [6] 79.8% | [9] 10.9% | [10] 79.9%

C#C[C@@]1(O)[C@@H](CO)O[C@@H](n2cc(F)c3c(N)ncnc32)[C@@H]1O
active: [1] -5.29% | [2] 5.9% | [3] -34.3% | [5] 8.64% | [6] 5.02% | [7] -86.9% | [8] -51.9% | [9] -66.3%
inactive: [4] 20.7% | [10] 45.2%

C#C[C@@]1(O)[C@@H](CO)O[C@@H](n2cc(-c3ccco3)c3c(N)ncnc32)[C@@H]1O
inactive: [1] 59.3% | [2] 28.8% | [3] 14.6% | [4] 94.4% | [5] 81.8% | [6] 49.1% | [7] 89% | [8] 80.2% | [9] 65.6% | [10] 93.2%

Cc1cnc(SCc2ccc(Cl)cc2)[nH]c1=S
inactive: [1] 101% | [2] 82.9% | [3] 85.2% | [4] 98.2% | [5] 96.3% | [6] 104% | [7] 96.9% | [8] 99.4% | [9] 101% | [10] 98.9%
